Several values for one entry are separate records, joined by “and”; a condition that tells them apart may be missing. Equal values may be shown once. The whole screen tested about 5,500 compounds, of which about 2,000 (36%) were called active. Not shown: some 18% with an inconclusive outcome. Rule as the data show it: active = normalized growth mostly below about 0.91 (no sharp cut-off); inconclusive = no clear call, values can overlap the other calls; inactive = mostly above about 0.92. Some of the results follow.
Experiment: chemical genetic growth profiling, strain panel (AID 1159580);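 also: tested at 20 µM; growth read once vehicle control cultures reached saturation at 30 °C; 1 = growth at the plate median or of vehicle wells; lower values mean less growth of the strain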
Settings: S. cerevisiae deletion strains, growth OD

Measured: normalized growth

O=C(O)c1cc(O)c(O)c(O)c1
inactive: locus YAL021C, strain ccr4, active compounds read low 1.05 | locus YAL026C, strain drs2, active compounds read low 1.03 | locus YAL030W, strain snc1, active compounds read low 1.02 | locus YBL061C, strain skt5, active compounds read low 1.03 | locus YBR009C, strain hhf1, active compounds read low 1.02 | locus YBR021W, strain FUR4, active compounds read low 1.03 | locus YBR023C, strain chs3, active compounds read low 1.04 | locus YBR171W, strain sec66, active compounds read low 1.03 | locus YBR229C, strain ROT2, active compounds read low 1.03 | locus YBR231C, strain swc5, active compounds read low 1.01 | locus YBR279W, strain paf1, active compounds read low 1.02 | locus YCL011C, strain gbp2, active compounds read low 1.02 | locus YCL016C, strain dcc1, active compounds read low 1.04 | locus YCL029C, strain bik1, active compounds read low 1.07 | locus YCL069W, strain vba3, active compounds read low 1.01 | locus YCR088W, strain abp1, active compounds read low 1.02 | locus YDL005C, strain med2, active compounds read low 1.02 | locus YDL035C, strain GPR1, active compounds read low 1.07 | locus YDL040C, strain nat1, active compounds read low 1.02 | locus YDL074C, strain BRE1, active compounds read low 1.14 | locus YDL101C, strain DUN1, active compounds read low 1.03 | locus YDL185W, strain tfp1, active compounds read low 1.03 | locus YDL192W, strain arf1, active compounds read low 1.03 | locus YDR001C, strain nth1, active compounds read low 1.01 | locus YDR069C, strain doa4, active compounds read low 1.01 | locus YDR101C, strain arx1, active compounds read low 0.996 | locus YDR137W, strain rgp1, active compounds read low 1.13 | locus YDR150W, strain NUM1, active compounds read low 1.03 | locus YDR159W, strain sac3, active compounds read low 0.987 | locus YDR162C, strain NBP2, active compounds read low 1.04 | locus YDR195W, strain ref2 0.996 | locus YDR297W, strain sur2, active compounds read low 1.02 | locus YDR318W, strain mcm21, active compounds read low 1.04 | locus YDR334W, strain swr1, active compounds read low 1.04 | locus YDR335W, strain msn5, active compounds read low 1.02 | locus YDR388W, active compounds read low 1.02 | locus YDR392W, strain spt3, active compounds read low 0.993 | locus YDR502C, strain sam2, active compounds read low 1.04 | locus YEL003W, strain gim4, active compounds read low 0.996 | locus YEL037C, strain rad23, active compounds read low 1.02 | locus YEL061C, strain CIN8 (second series), active compounds read low 1.02 | locus YEL061C, strain CIN8, active compounds read low 1.03 | locus YER015W, strain faa2, active compounds read low 1 | locus YER016W, strain bim1, active compounds read low 1.04 | locus YER110C, active compounds read low 1.02 | locus YER111C, strain swi4, active compounds read low 1.02 | locus YER155C, strain BEM2 (second series), active compounds read low 1.08 | locus YER155C, strain BEM2, active compounds read low 1.03 | locus YER167W, strain BCK2, active compounds read low 1.03 | locus YFR010W, strain ubp6, active compounds read low 0.998 | locus YGL078C, strain dbp3, active compounds read low 1.03 | locus YGL086W, strain mad1, active compounds read low 1.03 | locus YGL167C, strain pmr1, active compounds read low 1.02 | locus YGL173C, strain kem1, active compounds read low 0.994 | locus YGL227W, strain vid30, active compounds read low 1.02 | locus YGL240W, strain doc1, active compounds read low 1.01 | locus YGL248W, strain PDE1, active compounds read low 1.08 | locus YGL253W, strain hxk2, active compounds read low 1.03 | locus YGR078C, strain PAC10, active compounds read low 1.04 | locus YGR135W, strain pre9, active compounds read low 1.07 | locus YGR252W, strain gcn5, active compounds read low 1.07 | locus YHR013C, strain ard1, active compounds read low 1.04 | locus YHR027C, strain rpn1, active compounds read low 1.01 | locus YHR030C, strain SLT2, active compounds read low 0.966 | locus YHR079C, strain IRE1 (second series), active compounds read low 1.03 | locus YHR079C, strain IRE1, active compounds read low 0.969 | locus YHR094C, strain hxt1, active compounds read low 1.02 | locus YHR129C, strain ARP1, active compounds read low 1.05 | locus YHR142W, strain chs7, active compounds read low 1.03 | locus YHR200W, strain rpn10, active compounds read low 1.02 | locus YIL066C, strain RNR3, active compounds read low 1.05 | locus YIL073C, strain SPO22, active compounds read low 1.23 | locus YIL125W, strain kgd1, active compounds read low 1.02 | locus YIR030C, strain dcg1, active compounds read low 1.05 | locus YJL092W, strain hpr5, active compounds read low 1.03 | locus YJL095W, strain BCK1 (second series), active compounds read low 1.03 | locus YJL095W, strain BCK1, active compounds read low 1.12 and 0.981 | locus YJL115W, strain asf1, active compounds read low 1.02 | locus YJL129C, strain trk1, active compounds read low 1.08 | locus YJL134W, strain LCB3, active compounds read low 1.03 | locus YJL154C, strain vps35, active compounds read low 1.03 | locus YJL164C, strain tpk1, active compounds read low 1.01 | locus YJL166W, strain qcr8, active compounds read low 1.04 | locus YJL168C, strain set2, active compounds read low 1.02 | locus YJL187C, strain SWE1 (second series), active compounds read low 1.07
